Measurements taken from PubChem BioAssay (NCI).
“And” between values parts separate entries of the source, which are not always exact repeats. Equal entries are not always repeated. About 83,000 compounds went through this panel and 20% of them were active in at least one assay; those are over-represented in the sample as a whole.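 A percent growth of 40 corresponds to 60% growth inhibition; 0 means no net growth; -100 means all cells died. Active threshold: below 10.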 A number with no mark means an inactive call. The source made the active and inactive calls.

These molecules were tested on MDA-MB-468 breast (assay: NCI-60 one-dose screen, 48 h (100 = growth as untreated, 0 = no growth, -100 = all killed)). Settings: 10 µM unless noted.

Row | Structure (SMILES) | growth
1 | CC(C)(C)C(=O)Nc1nc2c(s1)CCc1ccn(S(=O)(=O)c3ccccc3)c1-2 | 88.7%
2 | Cc1c(Cl)cccc1NC(=O)c1sc2nc3c(cc2c1N)COCC3 | 17.7%
3 | CC(C)CCC[C@@H](C)[C@H]1CC[C@H]2[C@@H]3CC[C@H]4C/C(=N/O)CC[C@]4(C)[C@H]3CC[C@]12C | 99%
4 | COc1ccc(C(C)=O)cc1S(N)(=O)=O | 99.4%
5 | O=S(=O)(NCCCNc1nccc(-c2c(-c3cccc(F)c3)nc3occn23)n1)c1ccc(F)cc1 | 26.7%
6 | CCOC1=C(Cl)C(=O)C(OCC)=C(Cl)C1=O | 103%
7 | Nc1ccc(C(OC(=O)c2cc3ccccc3c(Cc3c(O)c(C(=O)OC(c4ccc(N)cc4)(c4ccc(N)cc4)c4ccc(N)cc4)cc4ccccc34)c2O)(c2ccc(N)cc2)c2ccc(N)cc2)cc1 | -23% (active)
8 | Cc1n(Cc2ccc3ccccc3n2)cc[n+]1Cc1ccc2ccccc2c1 | -23.5% (active)
9 | CCCCCCCCCCCCCCCCCCOP(=O)(O)O | 108%
10 | Nc1ncnc2c1c(-c1ccc(Oc3ccccc3)cc1)nn2C[C@@H]1SSC[C@H]1O | -0.15% (active)
11 | CCCCCCC/C=C/[C@H]1O[C@]23C(=O)C[C@@]4(C[C@@H](OC5OC(CO)C(O)C(O)C5O)C[C@@H]4[C@H]2C=C1C)OC3=O (stereo not given in full) | 25.7%
12 | CCOC(=O)/C(C#N)=C(/C)C1CC1 | 98.3%
13 | C#CCOC(=O)C(N)CSSCC(N)C(=O)O (stereo not given) | 109%
14 | Cc1nn(-c2ccccc2)c(N2CCOCC2)c1/C=N/N=c1\sc2ccccc2n1C | 71.6%
15 | COc1cc(N)ccc1Nc1c2ccccc2nc2ccccc12 | 92.4%
16 | COc1ccc(/C=N/Nc2nc(N/N=C/c3ccc(OC)cc3O)nc(N3CCOCC3)n2)c(O)c1 | 63.1%
17 | O=C(Nc1ccc(Cl)c(C(F)(F)F)c1)Nc1ccc2oc(=O)ccc2c1 | 24.8%
18 | O=[N+]([O-])c1ccc(Oc2ccccc2)cc1 | 103% and 113%
19 | Nc1cccc2c1CN(C1CCC(=O)NC1=O)C2=O (stereo not given) | 84%
20 | O=C(O)CCCc1ccccc1 | 109%

Row | Structure (SMILES) | growth
21 | COCCn1cc(-c2csc(-c3c[nH]c4ccccc34)n2)c2cccnc21 | -6.7% (active)
22 | COc1ccc2[nH]c(=O)c3c4ccccc4cn3c2c1 | 38%
23 | Cc1cc(=O)n(-c2ccc(F)cc2)[nH]1 | 113%
24 | CCCCCCCC(=O)SCC/C=C/[C@@H]1CC(=O)NCc2nc(cs2)C2=N[C@@](C)(CS2)C(=O)N[C@@H](C(C)C)C(=O)N1 | 40.7%
25 | N=C(N)c1ccc(-c2ccc(-c3cncc4ccccc34)s2)s1 | -72% (active)
26 | O=C(CCC(=O)OC1CCCC1)OC1CCCC1 | 100%
27 | COc1cc2oc(-c3cccc(C(=O)Nc4ccc(Cl)cc4)c3)cc(=O)c2c(O)c1OC | 43.7%
28 | CCOC(=O)C(=Cc1ccccc1F)C(=O)OCC | 76.7%
29 | Cc1nc2ncc(-c3ccc4ncnc(NCc5ccccc5)c4c3)cc2[nH]1 | 11.1%
30 | CC(=O)Nc1ccc(S(=O)(=O)Nc2cccc(-c3nc(-c4ccc(NC(=O)c5cccnc5)cc4Cl)no3)c2)cc1 | 18.4%
31 | O=C1OCC2=C1C(c1cccc(C(F)(F)F)c1)c1cc3c(cc1N2CCO)OCO3 (stereo not given) | -5.36% (active)
32 | O=c1[nH]ncc(Br)c1Br | -15.7% (active)
33 | O=C1/C(=C/c2ccc(O)cc2)Oc2ccc(Cl)cc21 | 131%
34 | CC(C)(C)N1CCC1C(N)=O (stereo not given) | 108%
35 | Cc1ccc(/C=C/C(=O)Nc2ncc(Cc3ccc(F)cc3)s2)o1 | 34%
36 | Cc1ccc(C(C)C)c(OCC(=O)O)c1 | 98.9%
37 | O=C1OC(c2ccc(-c3ccccc3)cc2)=C/C1=C/c1c(Cl)cccc1Cl | 90.8%
38 | NC(=O)c1c(NC(=O)COC(=O)Cc2ccccc2F)sc2c1CCC2 | 112%
39 | O=Cc1ccccc1C(=O)O | -6.83% (active)
40 | O=C(N/N=C/c1c(Cl)cccc1Cl)c1cccnc1Nc1cccc(C(F)(F)F)c1 | 26.6%
